SMILES strings stand for the structures. Out of some 360,000 compounds screened, about 11,000 (3.1%) were called active. Roughly 2% stayed inconclusive and do not appear here. Rule as the data show it: active = fluorescence intensity above about 16000; inconclusive = no clear call, values can overlap the other calls; inactive = below that. The entries come from a sample that favours actives as a whole.

The assay in a line: counter-screen for toxin protease inhibitors: compound fluorescence, primary screen, artefact control for toxin protease inhibitor project, biochemical, multiplex microsphere, HTS (AID 624483). The settings on record: compound autofluorescence counterscreen, microsphere flow cytometry; hits give high values. A general note: A counterscreen serves to expose hits that act by an unwanted route or on another target.
For the compound `Cc1ccccc1OCC(=O)NNC(=O)c1ccc(-n2cncn2)c([N+](=O)[O-])c1`, the fluorescence intensity is 5300 (inactive).

`O=C(/C=C/NNC(=O)c1cccc(Br)c1)c1ccccc1`: the fluorescence intensity was 3590 (inactive).

With `CCOc1ccccc1N1C(=O)CC(Sc2nccc(C)n2)C1=O` (centres undefined), the fluorescence intensity is 4180 (inactive).

As to `Cc1ccc(C(=O)N(CN2CCCC2=O)c2ccc(F)cc2)cc1`, the fluorescence intensity is 24000 (active).

Consider `CCOC(=O)C1=C(CCc2ccccc2)NC(=O)NC1c1ccc2ccccc2c1` (centres undefined), for which the fluorescence intensity is 3820 (inactive).

Regarding `COC(=O)c1ccc(NC(=O)c2ccccc2NS(=O)(=O)c2ccccc2)cc1`, the fluorescence intensity was 20200 (active).

For the compound `O=C(Nc1cccnc1)c1noc2c1CCCCC2`, the fluorescence intensity was 24400 (active).

Take `CCOC(=O)CN1C(=O)C(=O)c2cc(C)ccc21`: the fluorescence intensity was 3160 (inactive).

Take `COc1ccc(-c2nnn(CC(=O)N(CCO)C(C(=O)NC3CCCC3)c3ccc(F)cc3)n2)cc1` (centres undefined): the fluorescence intensity was 20700 (active).

For `CCn1c(SCC(=O)Nc2ccc(Br)cc2)nc2sc3c(c2c1=O)CCN(C)C3`, the fluorescence intensity is 5890 (inactive).

With `COc1cccc(CNC(=O)c2cccnc2Sc2ccc(Cl)cc2)c1`, the fluorescence intensity is 5920 (inactive).

For `O=S1(=O)CC(NCc2ccccc2)C(Nc2ccc(Cl)cc2)C1` (centres undefined), the fluorescence intensity was 3670 (inactive).

For the compound `CC(=O)c1c(C)n([O-])c2ccccc2[n+]1=O`, the fluorescence intensity is 23100 (active).

Regarding `CCOc1ccccc1N=C1NC(=O)CS1`, the fluorescence intensity was 23300 (active).

On to `COC(=O)CN1C(=O)C2(C(C(=O)OC)=C(N)Oc3ccccc32)C2=C1CC(C)(C)CC2=O` (centres undefined), for which the fluorescence intensity is 23500 (active).

`C=CCNC(=O)c1cc2nc(C3CC3)cc(C(F)F)n2n1`: the fluorescence intensity is 17500 (active).

As to `CCOc1cc2[nH]c(=S)n(Cc3ccc(C(=O)N4CCN(C)CC4)cc3)c(=O)c2cc1OCC`, the fluorescence intensity was 5670 (inactive).

For `COc1ccc(Br)c(Cn2c(C)c(C(=O)NCc3cccs3)sc2=O)c1`, the fluorescence intensity was 5140 (inactive).

Consider `N=C1c2ccccc2-c2ccccc21`, for which the fluorescence intensity is 3590 (inactive).

Take `CC(=O)C1=CCC(c2ccccc2)N(S(=O)(=O)c2ccc(C)cc2)C1` (centres undefined): the fluorescence intensity was 4360 (inactive).

Take `CCCCCCNC(=O)CSc1nccn1Cc1ccccc1`: the fluorescence intensity was 9260 (inactive).

Regarding `O=C(NC(=S)Nc1ccccc1N1CCCCC1)c1ccc(F)cc1`, the fluorescence intensity was 6710 (inactive).

Regarding `COc1ccc(-c2cc(NC=O)c3ncc(-c4ccccc4)n3c2)cc1OC`, the fluorescence intensity is 4190 (inactive).

Take `CN(C1CCS(=O)(=O)C1)S(=O)(=O)c1ccc2ccccc2c1` (centres undefined): the fluorescence intensity was 5860 (inactive).

Consider `CCCC1NC(=S)NC(C)=C1C(C)=O` (centres undefined), for which the fluorescence intensity was 4600 (inactive).

Regarding `C#CCCCc1nc2ccccc2c(=O)n1N`, the fluorescence intensity was 2060 (inactive).

As to `Cn1nc(-c2ccc(Cl)cc2)c2cc(C(=O)NCc3ccco3)sc21`, the fluorescence intensity is 5560 (inactive).

Regarding `N=c1c2c3c(sc2nc2n1CCCCC2)CCCC3`, the fluorescence intensity was 2860 (inactive).

Turning to `Cc1ccc(CSc2nnc(-c3cnccn3)n2C)cc1`, the fluorescence intensity is 4420 (inactive).

As for `O=C1NC[C@H](CCCCN2C[C@H](Cc3ccccc3)N(Cc3ccccc3)C(=O)C2=O)N(CCc2ccc(O)cc2)C1=O`, the fluorescence intensity is 4050 (inactive).

As for `OC[C@@H]1CN(Cc2cccs2)C[C@H](n2cnc3c(NC4CCCC4)ncnc32)O1`, the fluorescence intensity was 4050 (inactive).

For `CCOC(=O)N1CCC(Nc2c(NCCN3CCN(c4cccc(Cl)c4)CC3)c(=O)c2=O)CC1`, the fluorescence intensity is 4590 (inactive).

Turning to `CCCCC(=O)N(C)c1c(CC)nc2c(OCc3ccc(Cl)cc3Cl)cccn12`, the fluorescence intensity was 3970 (inactive).

Consider `C[C@H](NC(=O)OC(C)(C)C)c1nnc(SCC(=O)Nc2ccc(Br)cc2)o1`, for which the fluorescence intensity is 16800 (active).

`CC(C)(C)c1ccc(S(=O)(=O)NC(=O)C2(C)CCN2C(=O)CC2CC2)cc1` (centres undefined): the fluorescence intensity is 4180 (inactive).

As to `CN(C(=O)c1cccc(NC(=O)C2CCN(C(=O)OC(C)(C)C)CC2)c1)C1CCC1`, the fluorescence intensity was 4250 (inactive).

For the compound `O=C(CN1CCSCC1)N/N=C/c1ccc(F)cc1`, the fluorescence intensity was 19800 (active).

On to `Cc1c(C#N)c2ncn(CC#N)c(=O)c2n1-c1ccccc1`, for which the fluorescence intensity was 2670 (inactive).

With `COc1ccc(/C=C2\CCCC3C2=NN(C(=O)c2scnc2C)C3c2ccc(OC)cc2)cc1` (centres undefined), the fluorescence intensity was 22800 (active).

In the case of `CC(C)C[C@@H]1Cc2[nH][nH]c(=O)c2[C@H](CCc2ccccc2)O1`, the fluorescence intensity is 4470 (inactive).

Take `CCOc1ccc(NC(=O)CCNC(=O)c2ccc(Br)cc2)cc1`: the fluorescence intensity was 3030 (inactive).

In the case of `CCOC(=O)c1cc2cc(OC)ccc2n1C1CCN(C)CC1`, the fluorescence intensity is 5150 (inactive).

In the case of `COc1ccc(-c2coc3c(C(=O)NC(C)C)cccc23)c(C)c1`, the fluorescence intensity is 3850 (inactive).

For `CC1(C2CC2)NC(=O)N(CC(=O)N2CCN(c3ccccc3F)CC2)C1=O` (centres undefined), the fluorescence intensity was 2860 (inactive).

As for `O=C(c1cccc(F)c1)N1CCN(c2ccc([N+](=O)[O-])c3cccnc23)CC1`, the fluorescence intensity was 3360 (inactive).

On to `O=C(NC(c1ccc(-c2ccccc2)cc1)c1cnccn1)C1CCN(CCOc2ccc(Cl)cc2Cl)CC1` (centres undefined), for which the fluorescence intensity is 4380 (inactive).

On to `C[C@@H]1CN([C@@H](C)CO)C(=O)c2c(c3ccccc3n2C)-c2ccccc2CO[C@H]1CN(C)C(=O)C1CC1`, for which the fluorescence intensity was 3570 (inactive).

With `FC(F)(F)c1nnc2sc(-c3ccco3)nn12`, the fluorescence intensity is 22400 (active).

Regarding `O=C(Nc1ccc(F)cc1)Nc1nnc([C@H]2C[C@H](O)[C@@H](CO)O2)s1`, the fluorescence intensity was 2870 (inactive).

Regarding `CCOc1ccc(NC(=O)N(CCC(C)C)C(C)c2ccco2)cc1` (centres undefined), the fluorescence intensity was 2150 (inactive).

Regarding `Cc1cc2nc(-c3ccc(Cl)cc3)c(Cc3cccc(F)c3)n2c(C)c1Br`, the fluorescence intensity is 6020 (inactive).

As for `CCN(CC(=O)NCCc1ccccc1)S(=O)(=O)c1ccc(C)cc1`, the fluorescence intensity was 2180 (inactive).

As for `CCOC(=O)c1cnc(SCC(=O)Nc2ccccc2C(=O)OC)nc1N`, the fluorescence intensity was 4740 (inactive).

For `CC1(C(=O)NS(=O)(=O)c2ccccc2Cl)CCN1C(=O)c1cccc(F)c1` (centres undefined), the fluorescence intensity is 2940 (inactive).

Regarding `CCN(CC)CCN(C)C(c1ccnc2ccccc12)c1nnnn1-c1ccc2c(c1)OCCO2` (centres undefined), the fluorescence intensity is 4670 (inactive).

Consider `CCOC(=O)c1ccc(COC(=O)CCc2nc(-c3ccccc3)c(-c3ccccc3)o2)cc1`, for which the fluorescence intensity is 16400 (active).

Take `CCOc1ccc(NC(=O)CN(C)C(=O)CCSc2ccc(F)cc2)cc1OCC`: the fluorescence intensity is 3520 (inactive).

Consider `Cn1c(=O)c2c(nc(CN3CCOCC3)n2Cc2ccccc2)n(C)c1=O`, for which the fluorescence intensity was 9090 (inactive).

For the compound `COC(=O)c1ccc2c(=O)n(CCN3CCOCC3)c(SCC(=O)Nc3cccc(OC)c3)nc2c1`, the fluorescence intensity is 5360 (inactive).

Take `O=C(Cc1cccs1)N1CCCC(c2nc(-c3ccc(S(=O)(=O)N4CCCC4)cc3)no2)C1` (centres undefined): the fluorescence intensity is 16600 (active).

Turning to `COc1cc2ccccc2cc1C(=O)Nc1ccccc1C`, the fluorescence intensity was 3900 (inactive).

Regarding `O=C(COC(=O)/C=C/c1ccc(OC(F)F)cc1)NC1CCCCC1`, the fluorescence intensity was 5950 (inactive).

For the compound `C=CCOc1ccccc1/C=N/NC(=O)Cc1ccccc1`, the fluorescence intensity is 4140 (inactive).

In the case of `O=C(CCN1C(=O)c2ccccc2C1=O)C1=NN[C@@H]2C(=O)N(c3ccc(F)cc3)C(=O)[C@H]12`, the fluorescence intensity is 2580 (inactive).

For the compound `CC(=O)N1CCN(CC(c2ccccc2)c2ccccc2)CC1`, the fluorescence intensity is 3040 (inactive).

Regarding `COC(=O)[C@]12CCCCC=C1N(CCC1=CCCCC1)C(=O)[C@H](CC(=O)NCC1CCCCC1)C2`, the fluorescence intensity was 4280 (inactive).

On to `CCCCNC(=O)CCNC(=O)c1ccc(C(C)(C)C)cc1`, for which the fluorescence intensity is 20300 (active).

Consider `Brc1ccc(-c2noc(-c3ccccc3)n2)o1`, for which the fluorescence intensity was 4610 (inactive).

Consider `C#CCOc1ccccc1/C=C1/C(=O)ON=C1C`, for which the fluorescence intensity is 4290 (inactive).

As for `COc1ccc2c(c1)C(C)=CC(C)(C)N2C(=O)Nc1ccccc1`, the fluorescence intensity was 2880 (inactive).

As to `C=CCN(CC=C)C(=O)CN1C(=O)c2ccccc2C1=O`, the fluorescence intensity is 16300 (active).

In the case of `COc1cccc(-c2cnc3c(NC(C)=O)cc(-c4cccc(NC(C)=O)c4)cn23)c1`, the fluorescence intensity is 3610 (inactive).

In the case of `CCOC(=O)c1cc(C)nc(S(C)(=O)=O)c1C#N`, the fluorescence intensity was 6150 (inactive).

For the compound `COc1ccccc1CC1(C)C(=O)Nc2ccc(OC(F)(F)F)cc21` (centres undefined), the fluorescence intensity is 3460 (inactive).

In the case of `COc1cccc(C(O)c2ncc(-c3ccc4ccccc4c3)[nH]2)c1` (centres undefined), the fluorescence intensity is 4120 (inactive).

On to `CC1(C(=O)NS(=O)(=O)c2ccc(C#N)cc2)CCN1C(=O)CC1CCCC1` (centres undefined), for which the fluorescence intensity was 3000 (inactive).

Consider `CC(C)Nc1ncnc2c1ncn2[C@H]1CN(Cc2ccncc2)C[C@@H](CO)O1`, for which the fluorescence intensity was 2910 (inactive).

On to `CCOc1ccc(S(=O)(=O)N2CCCCCC2)c2ccccc12`, for which the fluorescence intensity is 16700 (active).

Turning to `C[C@@H]1CN([C@@H](C)CO)C(=O)c2cc(Br)cnc2O[C@H]1CN(C)Cc1ccc(-c2ccccc2)cc1`, the fluorescence intensity is 2930 (inactive).

As for `CN(C)CCCOc1ccc(-c2ccc3nccn3c2)cn1`, the fluorescence intensity is 3380 (inactive).

Regarding `Cc1nn(CC(=O)NCCc2ccccc2)c(=O)c2cc3occc3n12`, the fluorescence intensity is 4600 (inactive).

Consider `CCc1cc(=O)oc2cc(C)cc(OCC(=O)N3CCC[C@@H]3C(=O)O)c12`, for which the fluorescence intensity is 5750 (inactive).

Turning to `CCOc1c(Nc2cccc(Cl)c2)c(=O)c1=O`, the fluorescence intensity is 4070 (inactive).

As for `CCCCC(=O)N(C)c1c(CC)nc2c(OCc3ccc(S(C)(=O)=O)cc3)cccn12`, the fluorescence intensity is 4320 (inactive).

For the compound `N#C/C=C/N1CCN(Cc2ccc3c(c2)OCO3)CC1`, the fluorescence intensity is 3600 (inactive).

`CC1=C(C(=O)N2CCOCC2)CC(CC(=O)NCc2cccs2)C(=O)N1CCCN1CCCC1=O` (centres undefined): the fluorescence intensity is 4160 (inactive).

For the compound `CC(=O)NS(=O)(=O)c1ccccc1`, the fluorescence intensity is 6630 (inactive).

In the case of `O=C1CC2(CC(c3ccc(Cl)cc3)=NO2)C(=O)N1c1ccccc1` (centres undefined), the fluorescence intensity was 5420 (inactive).

On to `COc1ccc(CCN(C(=O)COc2ccccc2)c2nc(-c3ccccc3)cs2)cc1OC`, for which the fluorescence intensity is 21300 (active).

For `CC(=O)Nc1c(-c2ccc(C)cc2)nc2ccc(Cl)cn12`, the fluorescence intensity is 2860 (inactive).

As for `C=CCn1c(SCC(=O)NCc2ccccc2)nnc1-c1cc(Br)ccc1O`, the fluorescence intensity is 20700 (active).

With `CCCNC(=O)c1cc(C2CCCCN2S(=O)(=O)c2cn(C)cn2)on1` (centres undefined), the fluorescence intensity is 3300 (inactive).

`O=C(/C=C/c1cccs1)c1cc(Cl)ccc1OC(=O)N1CCOCC1`: the fluorescence intensity is 2170 (inactive).

On to `CCOc1ccc(S(=O)(=O)Nc2nc3cc(OC)ccc3s2)cc1`, for which the fluorescence intensity is 20400 (active).

(Values after PubChem BioAssay AID624483 (NMMLSC, 2012).)
